Data reported in PubChem BioAssay AID493194 (Broad Institute, 2011).
Potency and affinity values are given separately. Inconclusive results are not listed. Active and inactive are the calls of the source.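 Rule for the calls: active = a valid curve of falling signal whose half-effect concentration is at most ten times the top tested dose; inconclusive = flat curve at 30 to 70% inhibition, or poor fit; inactive = signal rise, flat within 30%, or potency beyond limit.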

target: Scavenger receptor class B member 1 (Mus musculus) (UniProt Q61009); assay: inhibitors of SR-BI mediated HDL lipid uptake, dose response, ldlA[mSR-BI] cells, fluorescence, cherry pick (AID 493194); conditions: CHO ldlA[mSR-BI] DiI-HDL uptake fluorescence, 3 h; series mostly up to 35 µM;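 note: CHO cells lacking LDL receptor and overexpressing mouse SR-BI; cellular uptake of fluorescently labeled HDL measured as cell fluorescence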
Sequence (Q61009 whole entry, looked up): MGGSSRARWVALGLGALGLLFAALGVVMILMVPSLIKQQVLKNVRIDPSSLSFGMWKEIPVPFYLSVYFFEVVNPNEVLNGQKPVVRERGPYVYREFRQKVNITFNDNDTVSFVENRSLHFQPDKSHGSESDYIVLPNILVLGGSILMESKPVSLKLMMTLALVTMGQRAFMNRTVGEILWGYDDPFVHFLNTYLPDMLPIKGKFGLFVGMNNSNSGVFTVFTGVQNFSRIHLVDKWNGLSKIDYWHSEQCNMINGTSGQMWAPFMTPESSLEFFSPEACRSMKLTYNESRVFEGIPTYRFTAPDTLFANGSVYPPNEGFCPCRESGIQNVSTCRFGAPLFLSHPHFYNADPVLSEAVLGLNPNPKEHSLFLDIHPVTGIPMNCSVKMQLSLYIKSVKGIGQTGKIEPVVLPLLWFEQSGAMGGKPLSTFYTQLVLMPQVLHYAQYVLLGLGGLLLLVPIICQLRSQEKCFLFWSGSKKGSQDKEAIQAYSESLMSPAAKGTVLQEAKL

outcome, inactive:
Cn1nc(-c2ccc(Cl)cc2)c2cc(C(=O)NCCCN3CCOCC3)sc21
COc1ccc(-c2csc(N3CCN(c4cc(C)nc5ccccc45)CC3)n2)cc1OC
Cc1cccc(NC(=O)N2C3CCCC2CC(NC(=O)C(C)(C)C)C3)c1 (stereo not drawn)
CC(Sc1nc2cc([N+](=O)[O-])ccc2n1-c1ccc(F)cc1)C(=O)NCc1ccc2c(c1)OCO2 (stereo not drawn)
CNc1nc(-c2ccc3c(c2)CCN3C(=O)c2ccc(F)cc2)cs1
COc1ccc([C@H]2/C=C\CN(S(=O)(=O)c3cccc4cccnc34)[C@@H](C)C(=O)N2Cc2ccc(F)cc2)cc1
CN(C)c1ccc(/C=C2\Oc3ccc(C#Cc4cccc(N)c4)cc3C2=O)cc1
COCC(C)N1CC(O)=C(c2nc(-c3ccc(Cl)cc3)cs2)C1=N (stereo not drawn)
COc1ccc(-c2nnn(CC(=O)N(C3CCCCC3)C(C)C(=O)NC3CCCC3)n2)cc1OC (stereo not drawn)
CC(C)OC(=O)c1cccc(C(=O)Nc2cccc(NC(=O)c3cccc(C(=O)OC(C)C)n3)n2)n1
CCOC(=O)N1CCN(CC(O)COC2CC(C)CCC2C(C)C)CC1 (stereo not drawn)
Cc1ccc(OCC(=O)NNC(=O)C2CCN(c3ncnc4sc(C)c(C)c34)CC2)cc1
O=C(Nc1ccccc1)NC1CC2CCC(C1)N2Cc1nnnn1Cc1ccc2c(c1)OCO2 (stereo not drawn)
CN(C(=O)COC(=O)c1c2c(nc3ccccc13)/C(=C/c1cccc([N+](=O)[O-])c1)CCC2)C1CCS(=O)(=O)C1 (stereo not drawn)
Cc1ccc(/C=C/C(=O)Nc2sc3c(c2C#N)CCCC3)o1
CC(C)c1nnc(NC(=O)CCC(=O)N2CCN(C3c4ccccc4-c4ccccc43)CC2)s1
CCC(=O)Nc1ccccc1-c1nnn(CC(=O)N2c3ccccc3CC2C)n1 (stereo not drawn)
COc1ccc(CCNC(=O)c2ccc3c(c2)N(Cc2ccc(C)cc2)CCS3)cc1OC
COc1cccc(-c2nnc(SC(C(=O)c3c[nH]c4ccccc34)c3ccccc3)n2C)c1 (stereo not drawn)
CCOCCOC(=O)c1[nH]c2c(c1C)C(=O)CC(c1cccs1)C2 (stereo not drawn)
Cc1c(Nc2nc3ccccc3nc2N2CCN(c3ccccc3)CC2)c(=O)n(-c2ccccc2)n1C
O=C(OCCNc1ncc(C(F)(F)F)cc1Cl)c1ccc(S(=O)(=O)N2CCOCC2)cc1
CC(C)CN(C(=O)COC(=O)C12CC3CC(CC(O)(C3)C1)C2)C1CCS(=O)(=O)C1 (stereo not drawn)
O=C(CSc1cn(CCNC(=O)c2cccs2)c2ccccc12)NCC1CCCO1 (stereo not drawn)
CCOC(=O)C(=O)Nc1nc(-c2ccc3c(c2)CCN3C(=O)C2CC2)c(C)s1
C=CCN(CC=C)C(=O)COn1nnc2ccc(S(=O)(=O)N3CCOCC3)cc21
Cc1cccc(-c2ccc3c(c2)C2CC3CCN2C(=O)OCc2ccccc2)c1 (stereo not drawn)
CCC(C)C1/C=C\CC(NC(=O)OCC2c3ccccc3-c3ccccc32)CC(=O)N1Cc1ccccc1 (stereo not drawn)
O=C(Nc1ccc(-c2csc(Nc3cccc(C(F)(F)F)c3)n2)cc1)c1cccc(C(F)(F)F)c1
CC(=O)c1ccc(-c2ccc(C(=O)Nc3nc(-c4ccccn4)cs3)o2)cc1
COc1ccc(CCN2CC(C(=O)NCc3cc(C(C)C)no3)CCC2=O)cc1 (stereo not drawn)
Cc1cc(=O)oc2cc(OCC(=O)N3CCN(C(=O)C4COc5ccccc5O4)CC3)c(Cl)cc12 (stereo not drawn)
CCOc1ccc(NC(=O)CN2CCN(CC(=O)Nc3ccc(N(C)C)cc3)CC2)cc1
COC(=O)[C@]1(CC(C)C)N[C@H](c2ccc(-c3cccc(Cl)c3)cc2)[C@@H]2C(=O)N(C)C(=O)[C@@H]21
COc1ccc(NC(=O)N2CCN(c3nc(-c4cccc(OC)c4)cs3)CC2)cc1
O=C(Nc1ccn(Cc2c(F)c(F)c(F)c(F)c2F)n1)c1ccc(COc2ccccc2Cl)cc1
Cc1ccc(CCNC(=O)C2CCN(C(=O)c3sccc3-n3cccc3)CC2)cc1
COc1ccccc1CNC(=O)C1CCN(C(=O)c2sccc2-n2cccc2)CC1
